# Experimental data taken from PubChem BioAssay (NCI).
# The panel holds about 79,000 compounds, 15% with a hit somewhere; the sample as a whole holds those more often. Unmarked numbers belong to inactive results. Activity calls are given as the source filed them. Cut-off read from the data, not from the text of the source: active = growth inhibition above about 70%; inactive = the rest.
# How the values were obtained:
# [1] = NCI Yeast Anticancer Drug Screen. Data for the rad52 strain (AID 147);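 note: 0% = growth of vehicle-treated control cultures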; conditions: S. cerevisiae rad52 mutant growth inhibition, hits give high values
# How it was run: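 Genetically altered yeast (DNA damage repair defect) treated with compound; inhibition calculated relative to vehicle.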
# [2] = NCI Yeast Anticancer Drug Screen. Data for the wt1 strain (AID 149);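 note: 0% = growth of vehicle-treated wt1 cultures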; conditions: S. cerevisiae wt1 strain (SPY 50644) growth inhibition, hits give high values
# How it was run: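 Growth inhibition read against vehicle controls after compound exposure of the wt1 yeast strain.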
# [3] = NCI Yeast Anticancer Drug Screen. Data for the rad50EPP+ strain (AID 151);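 note: 0% = growth of vehicle-treated control cultures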; conditions: S. cerevisiae rad50 mutant strain, hits give high values
# How it was run: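 Strain rad50EPP+; compound exposure; % growth inhibition vs vehicle.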
# [4] = NCI Yeast Anticancer Drug Screen. Data for the mgt1 strain (AID 153); conditions: S. cerevisiae mgt1 mutant growth inhibition, hits give high values
# How it was run: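 Read-out: yeast growth inhibition vs vehicle control. Strain mgt1, drawn from a panel altered in DNA damage repair or cell cycle control.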
# [5] = NCI Yeast Anticancer Drug Screen. Data for the rad50 strain (AID 155);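 note: 0% = growth of vehicle-only cultures of the same strain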; conditions: S. cerevisiae rad50 strain growth inhibition, hits give high values
# How it was run: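 Readout: growth inhibition relative to vehicle-treated cultures. Compound exposure was carried out in a genetically defined yeast strain deficient in DNA damage repair.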
# [6] = NCI Yeast Anticancer Drug Screen. Data for the mec2-1 strain (AID 157); conditions: S. cerevisiae mec2-1 strain, hits give high values
# How it was run: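 Cells of the genetically defined mec2-1 yeast strain are incubated with test compound. Inhibition of growth is calculated against vehicle-treated controls.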
# [7] = NCI Yeast Anticancer Drug Screen. Data for the rad14 strain (AID 159);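 note: 0% = growth of vehicle-treated control cultures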; conditions: S. cerevisiae rad14 strain growth inhibition, hits give high values
# How it was run: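 Growth inhibition vs vehicle controls; genetically altered yeast strain (DNA damage repair defect) treated with test compounds.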
# [8] = NCI Yeast Anticancer Drug Screen. Data for the sgs1 mgt1 strain (AID 161);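 note: 0% = growth of cultures given vehicle only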; conditions: S. cerevisiae sgs1 mgt1 strain, hits give high values
# How it was run: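 Mutant yeast exposed to compound; growth scored against vehicle-only wells.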
# [9] = NCI Yeast Anticancer Drug Screen. Data for the CLN2oe strain (AID 163);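 note: 0% = growth of vehicle-only control cultures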; conditions: S. cerevisiae CLN2oe strain, hits give high values
# How it was run: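 Strain altered in cell-cycle control, incubated with compound; growth compared to solvent-treated controls.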
# [10] = NCI Yeast Anticancer Drug Screen. Data for the cln2 rad14 strain (AID 165);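 note: 0% = growth equal to vehicle treated cultures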; conditions: S. cerevisiae cln2 rad14 strain, hits give high values
# How it was run: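 The screen exposed genetically defined yeast (cln2 rad14) to test compounds and scored growth inhibition relative to vehicle-treated controls.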
# [11] = NCI Yeast Anticancer Drug Screen. Data for the bub3 strain (AID 167); conditions: S. cerevisiae bub3 mutant strain, hits give high values
# How it was run: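 Readout: yeast growth inhibition, expressed relative to vehicle-only wells. The test organism is a mutant strain from a panel with lesions in DNA repair or checkpoint genes.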
# [12] = NCI Yeast Anticancer Drug Screen. Data for the wt2 strain (AID 169);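 note: 0% = growth of vehicle-treated yeast cultures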; conditions: S. cerevisiae wt2 strain growth inhibition, hits give high values
# How it was run: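 Steps: yeast strain treated with compound; growth recorded; inhibition calculated relative to cultures given vehicle alone.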
# [13] = NCI Yeast Anticancer Drug Screen. Data for the mlh1 strain (AID 171);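 note: 0% = growth of vehicle-treated control cultures of the same strain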; conditions: S. cerevisiae mlh1 strain growth inhibition, hits give high values
# How it was run: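 Yeast screen: mutant strain plus compound, growth scored against vehicle control wells.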
# [14] = NCI Yeast Anticancer Drug Screen. Data for the sgs1 strain (AID 173);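 note: 0% = growth of vehicle-only control cultures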; conditions: S. cerevisiae sgs1 mutant, hits give high values
# How it was run: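 Inhibition of yeast growth served as the measure. The mutant strain was treated with each compound, and growth was normalised to cultures receiving vehicle alone.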
# [15] = NCI Yeast Anticancer Drug Screen. Data for the mlh1 rad18 strain (AID 175); conditions: S. cerevisiae mlh1 rad18 strain growth inhibition, hits give high values
# How it was run: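 Compound-treated yeast growth, normalised to vehicle controls. Strain bears defined DNA repair mutations.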
# [16] = NCI Yeast Anticancer Drug Screen. Data for the rad18 strain (AID 177); conditions: S. cerevisiae rad18 mutant growth inhibition, hits give high values
# How it was run: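 Inhibition values reflect reduced yeast growth compared with vehicle-treated controls, using a strain engineered with a DNA damage repair defect.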
# [17] = at 5.0 µM (retest, dose inferred, filed as 0.5)
# [18] = at 50.0 µM (retest, dose inferred, filed as 5.0)
structure (smiles),measurement,setting,value
CC(=O)C1(O)Cc2c(O)c3c(c(O)c2C(OC2CC(N)C(O)C(C)O2)C1)C(=O)c1ccccc1C3=O (configuration not stated),growth inhibition,[1]; at 1.2 µM,82% (active)
same,growth inhibition,[1]; at 3.7 µM,92% (active)
same,growth inhibition,[1]; at 11.0 µM,95% (active)
same,growth inhibition,[1]; at 33.0 µM,96% (active)
same,growth inhibition,[1]; at 100.0 µM,97% (active)
same,growth inhibition,[2]; at 1.2 µM,25%
same,growth inhibition,[2]; at 3.7 µM,31%
same,growth inhibition,[2]; at 11.0 µM,88% (active)
same,growth inhibition,[2]; at 33.0 µM,96% (active)
same,growth inhibition,[2]; at 100.0 µM,98% (active)
same,growth inhibition,[3]; at 1.2 µM,55%
same,growth inhibition,[3]; at 3.7 µM,92% (active)
same,growth inhibition,[3]; at 11.0 µM,97% (active)
same,growth inhibition,[3]; at 33.0 µM,98% (active)
same,growth inhibition,[3]; at 100.0 µM,98% (active)
same,growth inhibition,[4]; at 1.2 µM,4%
same,growth inhibition,[4]; at 3.7 µM,45%
same,growth inhibition,[4]; at 11.0 µM,92% (active)
same,growth inhibition,[4]; at 33.0 µM,97% (active)
same,growth inhibition,[4]; at 100.0 µM,98% (active)
same,growth inhibition,[5]; at 1.2 µM,86% (active)
same,growth inhibition,[5]; at 3.7 µM,92% (active)
same,growth inhibition,[5]; [17],24%
same,growth inhibition,[5]; at 11.0 µM,94% (active)
same,growth inhibition,[5]; at 33.0 µM,97% (active)
same,growth inhibition,[5]; [18],85% (active)
same,growth inhibition,[5]; at 50.0 µM,89.4% (active)
same,growth inhibition,[5]; at 100.0 µM,98% (active)
same,growth inhibition,[6]; at 1.2 µM,15%
same,growth inhibition,[6]; at 3.7 µM,50%
same,growth inhibition,[6]; [17],-32%
same,growth inhibition,[6]; at 11.0 µM,90% (active)
same,growth inhibition,[6]; at 33.0 µM,95% (active)
same,growth inhibition,[6]; [18],47%
same,growth inhibition,[6]; at 50.0 µM,92.9% (active)
same,growth inhibition,[6]; at 100.0 µM,98% (active)
same,growth inhibition,[7]; at 1.2 µM,-4%
same,growth inhibition,[7]; at 3.7 µM,33%
same,growth inhibition,[7]; at 11.0 µM,89% (active)
same,growth inhibition,[7]; at 33.0 µM,96% (active)
same,growth inhibition,[7]; at 100.0 µM,97% (active)
same,growth inhibition,[8]; [17],-25%
same,growth inhibition,[8]; [18],65%
same,growth inhibition,[8]; at 50.0 µM,91% (active)
same,growth inhibition,[9]; at 1.2 µM,-1%
same,growth inhibition,[9]; at 3.7 µM,46%
same,growth inhibition,[9]; at 11.0 µM,93% (active)
same,growth inhibition,[9]; at 33.0 µM,98% (active)
same,growth inhibition,[9]; at 100.0 µM,99% (active)
same,growth inhibition,[10]; [17],-15%
same,growth inhibition,[10]; [18],41%
same,growth inhibition,[10]; at 50.0 µM,87.9% (active)
same,growth inhibition,[11]; at 1.2 µM,-7%
same,growth inhibition,[11]; at 3.7 µM,8%
same,growth inhibition,[11]; [17],-42%
same,growth inhibition,[11]; at 11.0 µM,91% (active)
same,growth inhibition,[11]; at 33.0 µM,97% (active)
same,growth inhibition,[11]; [18],16%
same,growth inhibition,[11]; at 50.0 µM,90.2% (active)
same,growth inhibition,[11]; at 100.0 µM,98% (active)
same,growth inhibition,[12]; at 1.2 µM,2%
same,growth inhibition,[12]; at 3.7 µM,27%
same,growth inhibition,[12]; at 11.0 µM,93% (active)
same,growth inhibition,[12]; at 33.0 µM,98% (active)
same,growth inhibition,[12]; at 100.0 µM,99% (active)
same,growth inhibition,[13]; at 1.2 µM,1%
same,growth inhibition,[13]; at 3.7 µM,22%
same,growth inhibition,[13]; at 11.0 µM,90% (active)
same,growth inhibition,[13]; at 33.0 µM,96% (active)
same,growth inhibition,[13]; at 100.0 µM,98% (active)
same,growth inhibition,[14]; at 1.2 µM,-14%
same,growth inhibition,[14]; at 3.7 µM,60%
same,growth inhibition,[14]; at 11.0 µM,93% (active)
same,growth inhibition,[14]; at 33.0 µM,97% (active)
same,growth inhibition,[14]; at 100.0 µM,98% (active)
same,growth inhibition,[15]; [17],-33%
same,growth inhibition,[15]; [18],54%
same,growth inhibition,[16]; at 1.2 µM,1%
same,growth inhibition,[16]; at 3.7 µM,60%
same,growth inhibition,[16]; at 11.0 µM,94% (active)
same,growth inhibition,[16]; at 33.0 µM,96% (active)
same,growth inhibition,[16]; at 100.0 µM,98% (active)
